# In PubChem BioAssay (NCATS):
# Records with an inconclusive call do not appear. Activity calls are given as the source filed them. Unless noted, calls follow the shape of the dose curve; as a rule, active = well fitted curve in the direction sought with a large enough effect; inconclusive = small, poorly fitted or top-dose-only effect, or another doubt; inactive = no such curve, though single readings can be large; an effect the other way counts as inactive or inconclusive.
# Legend:
# [1] = Quantitative High-Throughput drug screen in 47 multiple myeloma cell lines against the NCATS MIPE library collection: VP6_DJ cell viability assay (AID 1919867); also: nearly all actives have a fitted effect of over 40% in size; also: potency is read from the fitted curve at half-maximal effect
# Outline: (§1)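 Inhibition of viability over 48 h was scored by ATP content (CellTiter-Glo) in 500-cell wells. Zero and full viability were defined by media-only and DMSO-only wells.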
# [2] = Quantitative High-Throughput drug screen in 47 multiple myeloma cell lines against the NCATS MIPE library collection: PCM6_Riken cell viability assay (AID 1919870); also: nearly all actives have a fitted effect of over 30% in size; also: potency is read from the fitted curve at half-maximal effect
# Outline: as §1
# [3] = Quantitative High-Throughput drug screen in 47 multiple myeloma cell lines against the NCATS MIPE library collection: RPMI8226_ATCC cell viability assay (AID 1919871); also: nearly all actives have a fitted effect of over 30% in size; also: potency is read from the fitted curve at half-maximal effect
# Outline: as §1
# [4] = Quantitative High-Throughput drug screen in 47 multiple myeloma cell lines against the NCATS MIPE library collection: OPM2_DSMZ cell viability assay (AID 1919872); also: nearly all actives have a fitted effect of over 30% in size; also: potency is read from the fitted curve at half-maximal effect
# Outline: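 Inhibition of cell viability is measured here. Each line was plated at 500 cells per well, treated with MIPE 4.0 drugs, kept 48 hours at 37C, then assayed for ATP content by CellTiter-Glo luminescence.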
# [5] = Quantitative High-Throughput drug screen in 47 multiple myeloma cell lines against the NCATS MIPE library collection: KMS11_JCRBsus cell viability assay (AID 1919873); also: nearly all actives have a fitted effect of over 50% in size; also: potency is read from the fitted curve at half-maximal effect
# Outline: as §1
# [6] = Quantitative High-Throughput drug screen in 47 multiple myeloma cell lines against the NCATS MIPE library collection: KMS28BM_JCRB cell viability assay (AID 1919874); also: nearly all actives have a fitted effect of over 35% in size; also: potency is read from the fitted curve at half-maximal effect
# Outline: as §1
# [7] = qHTS drug screen for cell cycle checkpoint inhibitors in PARPi-resistant BRCA-mutant ovarian cancer cell lines. (AID 1963452; calls by dose curve); conditions: PEO1/OlaR viability, CellTiter-Glo luminescence, 96 h, stronger effect = lower value
# Outline: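 PEO1, PEO4 and PEO1/OlaR ovarian cancer cells, 600 per well, exposed 96 h at 37C to a dilution series. Viability read by CellTiter-Glo luminescence, normalized to DMSO and empty wells; activity summarized as Z-AUC.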
# [8] = Quantitative High-Throughput drug screen in 47 multiple myeloma cell lines against the NCATS MIPE library collection: PE2_PLB cell viability assay (AID 1919869); also: nearly all actives have a fitted effect of over 35% in size; also: potency is read from the fitted curve at half-maximal effect
# Outline: as §1
# [9] = qHTS for identification of novel therapeutic agents for treatment of microphthalmiaassociated transcription factor (MiT) renal cell carcinoma (RCC) (AID 1963991; calls by dose curve; also: potency is read from the fitted curve at half-maximal effect); conditions: CellTiter-Glo, 48 h; for z-score: stronger effect = lower value
# Outline: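 Three TFE3-fusion RCC cell lines (UOK109, UOK124, UOK145), 500 cells/well, were exposed to the 1912-compound MIPE 4.0 library for 48 hours at 37 C. Viability was read by CellTiter-Glo luminescence, normalised to DMSO (100%) and empty wells (0%), with 11-concentration curve fits.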
# [10] = qHTS profiling for inhibitors of Plasmodium falciparum proliferation (AID 504749); also: potency is read from the fitted curve at half-maximal effect; nearly all actives have a fitted effect of over 60% in size; conditions: P. falciparum in erythrocytes, SYBR Green DNA, 72 h
# Outline: (§2)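 Infected RBCs, 0.3% parasitemia/2.5% Hct final; cpd 72 h, 37 C, 5% CO2; lysis buffer with saponin/triton/SYBR Green I, o/n RT dark; FI 485/535; norm. to artemisinin (0.29 uM) and DMSO.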
# 7G8 = assay: as above; conditions: P. falciparum in erythrocytes, SYBR Green DNA, 72 h; series mostly up to 28.7 µM
# Outline: as §2
# AA1029 = assay: as above; conditions: P. falciparum in erythrocytes, SYBR Green DNA, 72 h; series mostly up to 28.7 µM
# Outline: as §2
# AS120 = assay: as above; conditions: P. falciparum in erythrocytes, SYBR Green DNA, 72 h; series mostly up to 28.7 µM
# Outline: as §2
# ATS189 = assay: as above; conditions: P. falciparum in erythrocytes, SYBR Green DNA, 72 h; series mostly up to 28.7 µM
# Outline: as §2
# ATS95 = assay: as above; conditions: P. falciparum in erythrocytes, SYBR Green DNA, 72 h; series mostly up to 28.7 µM
# Outline: as §2
# C2A = assay: as above; conditions: P. falciparum in erythrocytes, SYBR Green DNA, 72 h; series mostly up to 28.7 µM
# Outline: as §2
# CP185 = assay: as above; conditions: P. falciparum in erythrocytes, SYBR Green DNA, 72 h; series mostly up to 28.7 µM
# Outline: as §2
# CP191 = assay: as above; conditions: P. falciparum in erythrocytes, SYBR Green DNA, 72 h; series mostly up to 28.7 µM
# Outline: as §2
# [11] = Quantitative High-Throughput drug screen in 47 multiple myeloma cell lines against the NCATS MIPE library collection: UTMC2_PLB cell viability assay (AID 1919868); conditions: CellTiter-Glo ATP luminescence, 48 h; viability (% of DMSO control): at 45.8 µM (top of the series) unless noted;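 also: 100% = DMSO-only wells and 0% = media-only wells without cells; nearly all actives have a fitted effect of over 55% in size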
# Outline: as §1
# 3D7 = assay: qHTS profiling for inhibitors of Plasmodium falciparum proliferation (AID 504749); also: potency is read from the fitted curve at half-maximal effect; nearly all actives have a fitted effect of over 60% in size; conditions: P. falciparum in erythrocytes, SYBR Green DNA, 72 h; series mostly up to 28.7 µM
# Outline: as §2
# [12] = measured here: PEO1 parental Z-AUC
# [13] = TFE3-RCC UOK109 viability, measured here: UOK109 Z-AUC
# [14] = TFE3-RCC viability, measured here: UOK124 Z-AUC
# [15] = TFE3-RCC viability, measured here: UOK145 Z-AUC
smiles,measurement,setting,value
COc1ccc2c(c1)CC[C@@H](CN(C)CC(=O)O)[C@H]2c1ccccc1,Potency,[1],1870 nM (active)
same,Potency,[2],1660 nM (active)
same,Potency,[3],2640 nM (active)
same,Potency,[4],8330 nM (active)
same,Potency,[5],662 nM (active)
same,Potency,[6],1050 nM (active)
same,Z-AUC,[7],0.47 (inactive)
same,Z-AUC,[7]; [12],1.17
same,Z-AUC,[7]; measured here: PEO4 Z-AUC,1.29
COC(=O)C1=C(C)NC(C)=C(C(=O)OCCN2CCN(C(c3ccccc3)c3ccccc3)CC2)C1c1cccc([N+](=O)[O-])c1 (stereo not drawn),Potency,[1],4180 nM (active)
same,Potency,[8],inactive
same,Potency,[2],inactive
same,Potency,[5],inactive
same,Potency,[6],inactive
same,z-score,[9]; [13],0.729
same,z-score,[9]; [14],0.516
same,z-score,[9]; [15],-0.011
same,Potency,[10]; parasite line A,3160 nM (active)
same,Potency,[10]; parasite line B,3980 nM (active)
same,Potency,7G8,1410 nM (active)
same,Potency,AA1029,2240 nM (active)
same,Potency,AS120,2000 nM (active)
same,Potency,ATS189,1580 nM (active)
same,Potency,ATS95,2510 nM (active)
same,Potency,C2A,3550 nM (active)
same,Potency,CP185,4470 nM (active)
same,Potency,CP191,3160 nM (active)
CCCCCCCCCC(=O)N[C@@H](Cc1c[nH]c2ccccc12)C(=O)N[C@H](CC(N)=O)C(=O)N[C@@H](CC(=O)O)C(=O)N[C@@H]1C(=O)NCC(=O)N[C@@H](CCCN)C(=O)N[C@@H](CC(=O)O)C(=O)N[C@H](C)C(=O)N[C@@H](CC(=O)O)C(=O)NCC(=O)N[C@H](CO)C(=O)N[C@@H]([C@@H](C)CC(=O)O)C(=O)N[C@@H](CC(=O)c2ccccc2N)C(=O)O[C@@H]1C,Potency,[8],inactive
same,Potency,[2],inactive
same,Potency,[3],inactive
same,Potency,[4],inactive
same,Potency,[5],inactive
same,Potency,[6],inactive
same,Z-AUC,[7],-0.7 (inactive)
same,Z-AUC,[7]; [12],-0.476
same,Z-AUC,[7]; measured here: PEO4 Z-AUC,-0.85
COC(=O)c1ccc2c(C(=Nc3ccc(N(C)C(=O)CN4CCN(C)CC4)cc3)c3ccccc3)c(O)[nH]c2c1,Potency,[8],10500 nM (active)
same,Potency,[2],2960 nM (active)
same,Potency,[3],3720 nM (active)
Cc1cn2cc(C(=O)N(C)CCO)cc(N[C@@H]3CCOc4cccc(C)c43)c2n1,Potency,[11],inactive
same,Potency,[8],inactive
same,Potency,[3],inactive
same,Potency,[5],inactive
same,Potency,[6],inactive
same,Z-AUC,[7],1.4 (inactive)
same,Z-AUC,[7]; [12],1.4
same,Z-AUC,[7]; measured here: PEO4 Z-AUC,1.61
Cn1cc(-c2ccncc2)c(-c2ccc(OCc3ccc4ccccc4n3)cc2)n1,Potency,[1],5260 nM (active)
same,Potency,[8],5900 nM (active)
same,Potency,[3],6620 nM (active)
same,Potency,[5],8330 nM (active)
same,Z-AUC,[7],0.205 (inactive)
same,Z-AUC,[7]; [12],-0.209
same,Z-AUC,[7]; measured here: PEO4 Z-AUC,0.0189
Cc1coc2c1C(=O)C(=O)c1c-2ccc2c1CCCC2(C)C,Potency,[1],20900 nM (active)
same,Potency,[4],16600 nM (active)
same,Potency,[6],inactive
same,Z-AUC,[7],1.2 (inactive)
same,Z-AUC,[7]; [12],0.989
same,Z-AUC,[7]; measured here: PEO4 Z-AUC,0.949
CC[C@H]1CN2CCc3cc(OC)c(OC)cc3[C@H]2C[C@@H]1C[C@@H]1NCCc2cc(OC)c(OC)cc21,Potency,[1],148 nM (active)
same,Potency,[8],296 nM (active)
same,Potency,[2],166 nM (active)
same,Potency,[5],166 nM (active)
same,Potency,[6],235 nM (active)
same,Potency,"[9]; TFE3-RCC UOK109 viability, active = Z-AUC below -0.8 in all three lines",166 nM (active)
same,z-score,[9]; [13],-1.94
same,z-score,[9]; [14],-1.32
same,z-score,[9]; [15],-3.58
same,Potency,[10]; parasite line A,316 nM (active)
same,Potency,[10]; parasite line B,282 nM (active)
same,Potency,3D7,224 nM (active)
same,Potency,7G8,126 nM (active)
same,Potency,AA1029,316 nM (active)
same,Potency,AS120,316 nM (active)
same,Potency,ATS189,708 nM (active)
same,Potency,ATS95,282 nM (active)
same,Potency,C2A,224 nM (active)
same,Potency,CP185,316 nM (active)
O=C(NCCCNc1nc(Nc2cccc(NC(=O)N3CCCC3)c2)ncc1I)c1cccs1,Potency,[1],2090 nM (active)
same,Potency,[8],1180 nM (active)
same,Potency,[2],5260 nM (active)
same,Z-AUC,[7],1.15 (inactive)
same,Z-AUC,[7]; [12],1.02
same,Z-AUC,[7]; measured here: PEO4 Z-AUC,0.426
O=C(C=Cc1c(C(=O)O)[nH]c2cc(Cl)cc(Cl)c12)Nc1ccccc1,Potency,[1],inactive
same,Potency,[2],inactive
same,Potency,[3],inactive
same,Potency,[4],inactive
same,Potency,[5],inactive
same,Potency,[6],inactive
same,z-score,[9]; [13],0.0645
same,z-score,[9]; [14],0.537
same,z-score,[9]; [15],0.334
Nc1nc(NCCNc2ncc(-n3ccnc3)c(-c3ccc(Cl)cc3Cl)n2)ccc1[N+](=O)[O-],Potency,[1],7430 nM (active)
same,Potency,[8],3720 nM (active)
same,Potency,[2],2350 nM (active)
same,Z-AUC,[7],0.218 (inactive)
same,Z-AUC,[7]; [12],0.907
same,Z-AUC,[7]; measured here: PEO4 Z-AUC,0.221
CCn1nnc2c(N3CCOCC3)nc(-c3ccc(NC(=O)Nc4ccc(C(=O)N5CCN(C)CC5)cc4)cc3)nc21,Potency,[2],33.2 nM (active)
same,Potency,[3],52.6 nM (active)
same,Potency,[4],93.5 nM (active)
same,Potency,[5],23.5 nM (active)
same,Potency,[6],4.2 nM (active)
same,Z-AUC,[7],-0.869 (inactive)
same,Z-AUC,[7]; [12],-1.58
same,Z-AUC,[7]; measured here: PEO4 Z-AUC,-1.65
CCC1=C[C@@H]2CN(C1)Cc1c([nH]c3ccccc13)[C@@](C(=O)OC)(c1cc3c(cc1OC)N(C)[C@@H]1[C@@](O)(C(=O)OC)[C@H](OC(C)=O)[C@]4(CC)C=CCN5CC[C@]31[C@@H]54)C2,Potency,[8],26.4 nM (active)
same,Potency,[3],118 nM (active)
same,Potency,[4],16.6 nM (active)
same,Potency,[6],4.7 nM (active)
same,Potency,[10]; parasite line A,3160 nM (active)
same,Potency,[10]; parasite line B,5010 nM (active)
same,Potency,3D7,3160 nM (active)
same,Potency,7G8,2240 nM (active)
same,Potency,AA1029,1580 nM (active)
same,Potency,AS120,1410 nM (active)
same,Potency,ATS189,1780 nM (active)
same,Potency,ATS95,2000 nM (active)
same,Potency,C2A,1260 nM (active)
same,Potency,CP185,3160 nM (active)
same,Potency,CP191,3980 nM (active)
